Each structure is given as a SMILES string. Activity calls are given as the source filed them. Calls come from the whole dose curve; as a rule, active = well fitted curve in the direction sought with a large enough effect; inconclusive = small, poorly fitted or top-dose-only effect, or another doubt; inactive = no such curve, though single readings can be large or run the other way.

This experiment can be described thus: qHTS screen for inhibitors of ELG1-dependent DNA repair in human embryonic kidney (HEK293T) cells expressing luciferase-tagged ELG1: 5FU Viability Assay for probe SAR. To be noted: HEK293T ELG1-luc, CellTiter-Glo viability, 16 h; series mostly up to 46.1 µM; activity change, negative = inhibition: at the top concentration. From the text: Cancer cells divide rapidly compared to normal cells in the body. During cell division, cancer cells need to duplicate their genome by DNA replication. The failure of genome duplication leads to cancer cells' death. Therefore, inhibitors of DNA replication could specifically kill cancer cells. Based on this concept, many chemotherapeutic agents were developed and have been used to treat cancer patients. However, there are a limited number of agents available in the clinical setting, and some of those that do exist have low efficacy and severe side effects. Therefore, if we can find the compounds that effectively block DNA replication either by directly damaging DNA or by inhibiting other cellular mechanisms, the options for cancer treatment will be broadened. With this in mind, we developed a quantitative high-throughput ELG1-luciferase reporter gene assay. Small molecules that specifically block ELG1 function in response to DNA damage can be identified by monitoring the suppression of luciferase activity. Since ELG1 defines a pathway for repairing DNA damage, agents blocking ELG1 function can be used to sensitize cancer cells to chemotherapeutic agents whose mechanism of action involves the induction of DNA damage. Cytotoxicity of the active compounds in the ELG1 qHTS assay (AID 493107) was assessed using the CellTiter-Glo Luminescent Cell Viability Assay kit (Promega, USA). CellTiter-Glo measures the intracellular ATP present in metabolically active cells using Ultra-Glo as the luciferase to detect ATP levels. In brief, the luciferase in the buffer catalyzes the oxidation of luciferin to oxyluciferin and light which is dependent on ATP. […] DMSO and wells with media alone were used as positive and negative controls, respectively. Inactivity to this assay is the desirable outcome. NIH Molecular Libraries Probe Production Network [MLPCN] NIH Chemical Genomics Center [NCGC] MLPCN Grant: R03 MH092164 Assay Provider: Kyungjae Myung, NHGRI, NIH
ELG1-luc HEK293T cells will be seeded in 1536-well plates at a density of 2,000 cells/well. Approximately 5 hours after plating, compounds will be added to the plate by pin tool transfer and 5-fluorouridine will be added by FRD dispenser (final concentration of 5-fluorouridine =10 µM). 16 hours following the addition of the compounds, cell viability will be measured using CellTiter Glo.
On to `Fc1cc(Nc2nc(-c3ccncc3)nc3ccccc23)ccc1-c1cccc(OC(F)F)c1`, for which the “activity change, negative = inhibition” value is -3.5% (inactive). Turning to `Cc1cc(-c2nc(Nc3ccc(F)c(F)c3)c3ccccc3n2)ccn1`, the “activity change, negative = inhibition” value was 22.7% (inactive). `Fc1cccc(Nc2nc(-c3ccncc3)nc3ccccc23)c1`: the “activity change, negative = inhibition” value is 20.6% (inactive). The result for `Fc1cc(Nc2nc(-c3ccncc3)nc3ccccc23)ccc1OCC(F)(F)F` reads 20.7% (inactive); that for `Fc1ccc(Nc2nc(-c3ccnc(C(F)(F)F)c3)nc3ccccc23)cc1F`, 11.1% (inactive). Regarding `N#Cc1cnccc1-c1nc(Nc2ccc(F)c(F)c2)c2ccccc2n1`, the “activity change, negative = inhibition” value is 50.8% (inactive). Next, `Fc1ccc(Nc2nc(-c3ccncc3F)nc3ccccc23)cc1F`: 29.9% (inactive). For the compound `Cc1ccc(Nc2nc(-c3ccncc3)nc3ccccc23)cc1F`, the “activity change, negative = inhibition” value is 10.7% (inactive). As for `Fc1cc(Nc2nc(-c3ccncc3)nc3ccccc23)ccc1-c1cn[nH]c1`, the “activity change, negative = inhibition” value is 30.4% (inactive). `COC(=O)c1ccc(Nc2nc(-c3ccncc3)nc3ccccc23)cc1OC`: the “activity change, negative = inhibition” value is 34% (inactive). In the case of `Fc1cc(-c2nc(Nc3ccc(F)c(F)c3)c3ccccc3n2)ccn1`, the “activity change, negative = inhibition” value was 22.8% (inactive). Turning to `Cc1noc(C)c1-c1ccc(Nc2nc(-c3ccncc3)nc3ccccc23)cc1F`, the “activity change, negative = inhibition” value was -90.5% (inactive). The result for `Fc1cc(Nc2nc(-c3ccncc3)nc3ccccc23)ccc1OC(F)(F)F` reads 26.8% (inactive); that for `Cc1nc2ccc(Nc3nc(-c4ccncc4)nc4ccccc34)cc2s1`, 30.3% (inactive).

Consider `Fc1cc(Nc2nc(-c3ccncc3)nc3ccccc23)ccc1-c1ccc2[nH]ncc2c1`, for which the “activity change, negative = inhibition” value was -0.733% (inactive). The result for `COc1cc(Nc2nc(-c3ccncc3)nc3ccccc23)ccc1N1CCN(C)CC1` reads 4.29% (inactive). With `Fc1ccc(-c2ccc(Nc3nc(-c4ccncc4)nc4ccccc34)cc2F)c(Cl)c1`, the “activity change, negative = inhibition” value was -26.9% (inactive). The result for `COc1ccc(-c2ccc(Nc3nc(-c4ccncc4)nc4ccccc34)cc2F)cc1F` reads 4.42% (inactive); that for `N#Cc1cc(-c2nc(Nc3ccc(F)c(F)c3)c3ccccc3n2)ccn1`, 3.09% (inactive). For `Fc1ccc(Nc2nc(-c3ccncc3Cl)nc3ccccc23)cc1F`, the “activity change, negative = inhibition” value is 35.1% (inactive). Turning to `Fc1ccc(Nc2cc(-c3ccccc3)nc(-c3ccncc3)n2)cc1F`, the “activity change, negative = inhibition” value is 35.2% (inactive).

In the case of `COc1ccc(Nc2nc(-c3ccncc3)nc3ccccc23)cc1F`, the “activity change, negative = inhibition” value was 0.644% (inactive). In the case of `COc1cc(-c2nc(Nc3ccc(F)c(F)c3)c3ccccc3n2)ccn1`, the “activity change, negative = inhibition” value was 36% (inactive). In the case of `O=[N+]([O-])c1ccc(-c2nc(Nc3ccc(F)c(F)c3)c3ccccc3n2)cc1`, the “activity change, negative = inhibition” value was -1.93% (inactive). As to `Fc1cc(Nc2nc(-c3ccncc3)nc3ccccc23)ccc1-c1ccnc(C(F)(F)F)c1`, the “activity change, negative = inhibition” value was -8.22% (inactive). For `Fc1cc(Nc2nc(-c3ccncc3)nc3ccccc23)ccc1-c1cccc(OC(F)(F)F)c1`, the “activity change, negative = inhibition” value is -29.3% (inactive). On to `Cc1cc(-c2nc(Nc3ccc(F)c(F)c3)c3ccccc3n2)cc(C)n1`, for which the “activity change, negative = inhibition” value is 30.7% (inactive).

For `COc1nccc(-c2nc(Nc3ccc(F)c(F)c3)c3ccccc3n2)c1Cl`, the “activity change, negative = inhibition” value was 29.1% (inactive). The result for `Fc1ccc(-c2ccc(Nc3nc(-c4ccncc4)nc4ccccc34)cc2F)c(F)c1` reads -9.69% (inactive); that for `Fc1cc(Nc2nc(-c3ccncc3)nc3ccccc23)ccc1-c1cc(F)c(F)c(F)c1`, 9.22% (inactive); that for `COc1cc(Nc2nc(-c3ccncc3)nc3ccccc23)ccc1Cl`, 2.26% (inactive). In the case of `Oc1ccc(Nc2nc(-c3ccncc3)nc3ccccc23)cc1F`, the “activity change, negative = inhibition” value was 21.5% (inactive). Next, `CSc1ccccc1-c1ccc(Nc2nc(-c3ccncc3)nc3ccccc23)cc1F`: -8.99% (inactive).

As to `Cc1cnccc1-c1nc(Nc2ccc(F)c(F)c2)c2ccccc2n1`, the “activity change, negative = inhibition” value is 30.7% (inactive). For `Nc1cc(-c2nc(Nc3ccc(F)c(F)c3)c3ccccc3n2)ccn1`, the “activity change, negative = inhibition” value is 50.6% (inactive).

Take `COc1ccc(-c2nc(Nc3ccc(F)c(F)c3)c3ccccc3n2)cc1`: the “activity change, negative = inhibition” value is -12.5% (inactive). Take `Fc1ccc(Nc2nc(-c3ccncc3)nc3ccccc23)cc1F`: the “activity change, negative = inhibition” value is 57.5% (inactive).

For `Fc1cccc(-c2ccc(Nc3nc(-c4ccncc4)nc4ccccc34)cc2F)c1`, the “activity change, negative = inhibition” value is 24.5% (inactive). `COc1cnccc1-c1nc(Nc2ccc(F)c(F)c2)c2ccccc2n1`: the “activity change, negative = inhibition” value is -5.9% (inactive).

Consider `Fc1cc(Nc2nc(-c3ccncc3)nc3ccccc23)ccc1-c1cccnc1`, for which the “activity change, negative = inhibition” value was -10.6% (inactive).

Source of the values: PubChem BioAssay AID686921 (National Center for Advancing Translational Sciences (NCATS), 2013).
